Screening data deposited in PubChem BioAssay by Broad Institute.
C diff growth: C. difficile growth inhibition | Clostridium difficile clinical isolate growth, OD600, 24 h; hits give low values | growth activity, negative = inhibition, % at 16 µg/mL (by protocol) | 86,000 compounds, 0.25% hits | AID 1259249;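 active = mean growth activity at or below -80% and every replicate also at or below -80%; inconclusive = mean at or below -80% but some replicate above -80%; inactive = mean growth activity above -80%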;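 note: 0% = DMSO wells and -100% = levofloxacin 16 µg/mL wells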
T cruzi growth-1: T. cruzi proliferation inhibition | T. cruzi beta-gal in NIH3T3, GalScreen luminescence, 90 h | 77,000 compounds, 5.9% hits | inhibition, % at 8.34 µM | AID 624255;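 active = mean inhibition above about 93%, with at least 55% of replicates each passing it, limit read from the data, passing the limit was not always enough; inconclusive = only one of those two conditions holds; inactive = neither condition holds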
Pf Dd2 growth: P. falciparum Dd2 growth inhibition; SYBR Green, 72 h; hits give low values; activity change, % at 10 µM; 94,000 compounds, 2.3% hits; AID 1159554; in the data active = activity change below about -80%; inconclusive = no clear call, values can overlap the other calls
T cruzi growth-2: blocks T. cruzi growth in NIH3T3 host cells; 5,600 compounds, 72% hits; shares compounds with T cruzi growth-1; inhibition, % at 8.35 µM; AID 651739; T. cruzi beta-gal in NIH3T3, GalScreen luminescence, 90 h;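 active = mean replicate inhibition above about 95% and at least 55% of replicates individually reaching it, limit read from the data; inconclusive = only one of the two criteria is met; inactive = neither criterion is met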
T cruzi growth-3: inhibitors of T. cruzi proliferation; inhibition, % at 2.09 µM; T. cruzi beta-gal in NIH3T3, GalScreen luminescence, 90 h; 5,600 compounds, 21% hits; shares compounds with T cruzi growth-1;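 active = mean inhibition above about 95%, with at least 55% of replicates also reaching it, limit read from the data; inconclusive = meets just one of the two conditions; inactive = meets neither condition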;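 note: plate controls were neutral control median for no effect and positive control median for full effect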
NIH3T3 tox: kills mouse NIH/3T3 fibroblasts | NIH/3T3 viability, CellTiter-Glo ATP luminescence, 90 h | shares compounds with T cruzi growth-1 | AID 651742 | 5,600 compounds, 14% hits | cytotoxicity (signal decrease), % at 8.35 µM;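 active = mean signal decrease across replicates above about 35% based on untreated-well scatter, with enough replicates individually passing, limit read from the data; inconclusive = no rule stated though some were filed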;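 note: 0% = median of neutral control wells and 100% = median of positive control wells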
3T3 cytotox 2: cytotoxicity in mouse NIH/3T3 fibroblasts; shares compounds with T cruzi growth-1; NIH/3T3 viability, CellTiter-Glo ATP luminescence, 90 h; inhibition, % at 24.9 µM; 5,600 compounds, 56% hits; AID 651744;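 active = mean loss of cell viability signal at or above a set limit, and enough replicates individually reaching it; inconclusive = meets only the mean limit or only the replicate share; inactive = meets neither condition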;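 note: 0% = median of neutral control wells and 100% = median of positive control wells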
Numbers without * were called inactive; ? = inconclusive; / = not tested or not shown; ! = a repeat was not active. Hits are enriched below; roughly 6.8% of the tested compounds scored in any of these assays.

SMILES	C diff growth	T cruzi growth-1	Pf Dd2 growth	T cruzi growth-2	T cruzi growth-3	NIH3T3 tox	3T3 cytotox 2
COc1ccc(NC(=O)N2CCCCN3[C@H](CO)[C@H](c4ccc(C#Cc5ccccc5)cc4)[C@H]3C2)cc1	50	62	-48	/	/	/	/
O=C(C[C@@H]1CC[C@@H]2[C@H](COC[C@H](O)CN2C(=O)Nc2ccccc2)O1)NC1Cc2ccccc2C1	/	46	12	/	/	/	/
COc1ccc(C#Cc2ccc3c(c2)[C@@H]2[C@@H](CCN2C(=O)c2ccccc2F)[C@H](CO)N3C)cc1	/	?	-55	111*	?	33	54*
O=C(c1ccc(F)cc1)N1CC[C@@H]2[C@H](CO)Nc3ccc(-c4ccccc4F)cc3[C@@H]21	6	?	-3	98*	95	6	85*
O=C(C[C@@H]1CC[C@@H]2[C@H](COC[C@@H](O)CN2C(=O)Nc2cc(Cl)cc(Cl)c2)O1)N1CCOCC1	63	25	/	/	/	/	/
COc1ccc(S(=O)(=O)Nc2ccc3c(c2)C(=O)N([C@@H](C)CO)C[C@@H](C)[C@H](CN(C)S(=O)(=O)c2ccc(F)cc2)OCCCC[C@H](C)O3)cc1	7	100*	-28	103*	39	30	5
CC(C)CC#Cc1cnc2c(c1)C(=O)N([C@H](C)CO)C[C@H](C)[C@H](CN(C)C(=O)c1ccccc1F)O2	-3	49	-4	/	/	/	/
COCc1cn([C@H]2C[C@@H]3O[C@H](CO)CC[C@@H]3O[C@@H]2CCc2ccc(-c3ccc(OC)cc3)cc2)nn1	2	/	-38	/	/	/	/
CCC(=O)N1CCCCN2[C@H](CO)[C@@H](c3ccc(C#CCOC)cc3)[C@@H]2C1	-6	100*	0	1	22	-2	14
Cc1ccc(S(=O)(=O)N(C)C[C@@H]2OCCCC[C@@H](C)Oc3ccc(NS(=O)(=O)c4cccs4)cc3C(=O)N([C@H](C)CO)C[C@H]2C)cc1	/	59	-58	/	/	/	/
CCNC(=O)[C@@H]1[C@@H](CO)[C@@H]2Cn3c(ccc(-c4ccccc4F)c3=O)[C@@H]2N1CC	1	-11	1	/	/	/	/
CC(=O)N(C)C[C@@H]1Oc2ncc(-c3cccc(C#N)c3)cc2C(=O)N([C@@H](C)CO)C[C@@H]1C	-3	40	38	/	/	/	/
N#C[C@H]1[C@@H](c2ccc(-c3ccncc3)cc2)[C@@H](CO)N1C(=O)C1CCCCC1	8	58	-6	/	/	/	/
CCS(=O)(=O)N1CCCCN2[C@H](C1)[C@@H](c1ccc(-c3cccc(C#N)c3)cc1)[C@@H]2CO	-2	73	-31	/	/	/	/
O=C(C1CCC1)N1CC2(C1)[C@H](c1ccccc1)[C@H](CO)N2C(=O)c1cccnc1	-3	/	-8	/	/	/	/
C[C@@H]1CN([C@@H](C)CO)S(=O)(=O)c2ccc(C3=CCCCC3)cc2O[C@H]1CN(C)S(C)(=O)=O	-12	4	2	/	/	/	/
C[C@@H]1CN([C@@H](C)CO)C(=O)c2cc(NC(=O)Nc3ccc(C(F)(F)F)cc3)ccc2O[C@@H](C)CCCCO[C@@H]1CN(C)C(=O)C1CCCCC1	5	102	-78	/	/	/	/
CC=Cc1ccc2n(c1=O)C[C@@H]1[C@@H](CO)[C@H](C(=O)NCC)N(C(=O)c3cccnc3)[C@H]21 (mixture of isomers)	1	-23	3	/	/	/	/
Cc1ccc(S(=O)(=O)N(C)C[C@H]2OCCCC[C@@H](C)Oc3ccc(NS(=O)(=O)c4ccc(Cl)cc4)cc3C(=O)N([C@H](C)CO)C[C@H]2C)cc1	5	108*	-80*	98*	109*	-20	-9
N#Cc1cccc(-c2ccc([C@H]3[C@H]4CN(C(=O)Nc5ccccc5)CCCCN4[C@H]3CO)cc2)c1	9	57	13	/	/	/	/
C[C@H]1CCCCO[C@@H](CN(C)C(=O)NC2CCCCC2)[C@@H](C)CN([C@@H](C)CO)C(=O)c2cc(NC(=O)Nc3ccc(F)cc3)ccc2O1	11	109*	-46	115*	55	13	5
C[C@H](O)C#Cc1ccc2c(c1)O[C@@H](CN(C)Cc1ccc(-c3ccccc3)cc1)[C@H](C)CN([C@@H](C)CO)S2(=O)=O	1	113*!	-45	101*	99*	114*	108*
COc1ccc2c3c(n(C)c2c1)[C@H](CO)N(Cc1ccccc1OC)CC31CCN(CC2CC2)CC1	15	/	-66	/	/	/	/
COc1ccc2c3c([nH]c2c1)[C@H](CO)N(C)CC31CN(C(=O)c2ccccc2F)C1	0	/	10	/	/	/	/
C[C@@H]1CN([C@@H](C)CO)C(=O)c2cc(NS(=O)(=O)c3ccc(Cl)cc3)ccc2O[C@H]1CN(C)Cc1ccccc1	-2	28	17	/	/	/	/
SMILES	C diff growth	T cruzi growth-1	Pf Dd2 growth	T cruzi growth-2	T cruzi growth-3	NIH3T3 tox	3T3 cytotox 2
CCCNC(=O)[C@H]1[C@H](CO)[C@H]2Cn3c(cccc3=O)[C@@H]1N2C(=O)C1CCCC1	13	45	6	/	/	/	/
CN(C)CC(=O)N1CC[C@H]2[C@@H]1c1cc(-c3ccccc3F)ccc1N(C)[C@H]2CO	-1	23	22	/	/	/	/
C[C@@H]1CCCCO[C@H](CN(C)S(=O)(=O)c2ccc(Cl)cc2)[C@H](C)CN([C@@H](C)CO)C(=O)c2cc(NS(=O)(=O)c3ccc(Cl)cc3)ccc2O1	1	89	-46	/	/	/	/
C[C@@H]1CN([C@@H](C)CO)C(=O)c2cc(C#Cc3ccccc3F)cnc2O[C@@H]1CN(C)S(=O)(=O)c1ccccc1	1	114*	-31	99*	70	31	50*
CCNC(=O)C[C@@H]1CC[C@@H]2[C@H](COC[C@H](O)CN2C(=O)Nc2ccc(Cl)c(Cl)c2)O1	/	-14	-4	/	/	/	/
O=C(Nc1ccc(F)cc1)N[C@H]1C=C[C@H](CC(=O)N2CCOCC2)O[C@H]1CO	/	-89	-13	/	/	/	/
Cc1ccc(-c2ccc3c(c2)O[C@@H](CN(C)C(=O)C2CCC2)[C@H](C)CN([C@H](C)CO)S3(=O)=O)cc1	-5	52	-60	/	/	/	/
CN(C)c1ccc2c(c1)[C@H]1C[C@@H](CC(=O)NCc3ccc4c(c3)OCO4)O[C@@H](CO)[C@H]1O2	/	24	-32	/	/	/	/
O=C(c1cccc(F)c1)N1CCCCN2[C@H](CO)[C@H](c3ccc(/C=C/c4ccccc4)cc3)[C@H]2C1	1	111*	-58	102*	81	91*	104*
